# Screening results: PubChem BioAssay, several laboratories
# LANA-H2B inh = blocks KSHV LANA binding to histone H2A/H2B; Q9QR71; cell-free LANA-H2A/H2B peptide, fluorescence polarization; inhibition, % (no concentration beside the values); 320,000 compounds, 0.6% hits; in the data active means inhibition mostly above about 10%, no sharp cut-off; inactive means mostly below about 6.7%
# LYPLA1 inh = counter-screen for PME1 inhibitors: inhibitors of human LYPLA1. inhibition, % at 5.9 µM. 320,000 compounds, 0.16% hits. O75608. recombinant LYPLA1, FP-Rh probe fluorescence polarization. AID 2174;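 active means inhibition above the mean of all tested compounds plus 3 SD, set per campaign, cut at about 14% in these data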;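 further: inhibitors block serine hydrolase probe labeling of LYPLA1 so polarization falls; 0% = enzyme with DMSO and 100% = wells lacking LYPLA1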
# ZTA DNA inh = blocks Epstein-Barr virus ZTA, an EBNA-1 counter-screen | inhibition, % at 11 µM | 320,000 compounds, 0.15% hits | P03206 | AID 2234 | ZTA-DNA binding, fluorescence polarization; in the data active means inhibition above about 33%
# LYPLA2 inh = blocks human lysophospholipase 2, a PME1 counter-screen | recombinant LYPLA2, FP-Rh probe fluorescence polarization | 320,000 compounds, 0.38% hits | inhibition, % at 5.9 µM | AID 2177;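 active means inhibition above the screen-wide mean plus 3 SD, limit set per campaign, cut at about 26% in these data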;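 further: 0% = LYPLA2 with DMSO and 100% = wells lacking LYPLA2 enzyme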
# EBNA-1 inhibitor = blocks EBNA-1 binding to DNA; EBNA-1 DNA binding, fluorescence polarization; inhibition, % at 14.8 µM; 300,000 compounds, 0.34% hits; in the data active means inhibition above about 28%
# LYPLA1 confirm = LYPLA1 (human) inhibition, confirmation counter-screen | 480 compounds, 69% hits | shares compounds with LYPLA1 inh | recombinant LYPLA1, FP-Rh probe fluorescence polarization | inhibition, % at 5.9 µM;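 active means mean inhibition across replicates above the hit cutoff set in the primary screen, cut at about 15% in these data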;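 further: loss of FP-Rh probe labeling of LYPLA1 seen as lower polarization; 0% = LYPLA1 with DMSO and 100% = wells lacking LYPLA1 enzyme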
# LYPLA2 confirm = counter-screen for PME1 inhibitors: confirmation of human LYPLA2 inhibitors; 1,100 compounds, 72% hits; inhibition, % at 5.9 µM; AID 2232; shares compounds with LYPLA2 inh; recombinant LYPLA2, FP-Rh probe fluorescence polarization;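 active means mean inhibition across replicates above the hit cutoff set in the primary screen, cut at about 26% in these data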;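 further: blocked labeling of the enzyme by serine hydrolase FP-Rh probe lowers polarization; 0% = enzyme with DMSO and 100% = wells lacking LYPLA2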
# An asterisk follows results filed as active; . = no result shown; + = active, no number. Shown are actives, neighbours in structure and some others; about 1.4% of the full set was active somewhere.
SMILES,LANA-H2B inh,LYPLA1 inh,ZTA DNA inh,LYPLA2 inh,EBNA-1 inhibitor,LYPLA1 confirm,LYPLA2 confirm
CS(=O)(=O)N1CCC(C(=O)Nc2cc(Cl)c(Cl)cc2Cl)CC1,-3.3,-1.6,-11.8,3.8,-4.6,.,.
COCCCNc1c2c3c(cccc3[nH]c1=O)C(=O)c1ccccc1-2,123.5*,105.4*,-7.6,126.1*,-7.3,100.8*,96.9*
Cc1cc(O)ccc1N=Cc1c(C(F)(F)F)[nH][nH]c1=O,-1.6,70.9*,4.9,86.4*,7.0,4.7,5.7
C=CCOc1nc2c(c(=O)n(C)c(=O)n2C)n1Cc1ccccc1,1.5,0.5,-4.8,-0.8,-0.3,.,.
Nc1nc(NCc2ccco2)nc(N2CCN(Cc3ccccc3)CC2)c1[N+](=O)[O-],-3.4,28.6*,1.5,47.5*,-2.0,41.8*,47.8*
CC(=O)Oc1ccc(/C(C)=N\N2CCN(Cc3ccc(Cl)cc3)CC2)cc1,-0.6,-3.1,1.2,-1.1,1.6,.,.
COc1ccc2noc3c2c1C(=O)c1ccccc1-3,167.3*,25.4*,13.8,28.6*,0.6,21.0*,23.2
O=C1Cc2ccccc2C(c2ccc(Br)cc2)N1 (stereo unspecified),0.6,21.5*,-0.4,30.4*,-11.5,28.6*,26.9*
COc1ccc(N=C2NC(=O)S/C2=C\c2ccc(N(C)C)cc2)cc1,-0.4,28.1*,-8.5,33.5*,-1.1,27.5*,17.8
CN(C(=O)CN(C)S(=O)(=O)c1ccc(F)cc1)c1c(N)n(Cc2ccccc2)c(=O)[nH]c1=O,-1.9,1.4,7.0,-1.5,1.4,.,.
Cc1cccc(C)c1N1C(=O)CCC(C)(C)C1=O,-4.0,0.6,4.7,1.4,-16.1,.,.
CCOc1ccc(NC(=O)CN(C)C(=O)c2ccccc2OCCOc2ccccc2)cc1OCC,-1.2,1.4,7.8,6.0,.,.,.
CCOC(=O)c1ccc(N2C(=O)c3n[nH]c(C)c3C2c2ccc(OC)c(OC)c2)cc1 (stereo unspecified),-0.4,29.4*,-2.6,9.3,11.7,42.3*,.
COc1ccc(COCC(O)CN2CCC(CN3C(=O)c4cccc5cccc(c45)C3=O)CC2)cc1OC (stereo unspecified),-1.0,2.6,0.8,5.4,11.2,.,.
O=C(NCCNC(=O)c1cc(OCC(F)(F)F)ccc1OCC(F)(F)F)Nc1cccc(C(F)(F)F)c1,1.3,33.1*,-16.6,60.6*,6.0,43.8*,49.6*
O=c1ccc2ccc(Oc3ccc([N+](=O)[O-])cc3Cl)cc2o1,-2.4,16.2*,-2.9,69.9*,6.3,21.8*,66.4*
Nc1c(C(=O)CSc2nc3ccccc3o2)c(=O)[nH]c(=O)n1C1CC1,-0.2,-5.3,-5.2,-2.9,.,.,.
COc1ccc(CN2CCN(Cc3cccc(Oc4ccccc4)c3)CC2)c(OC)c1OC,-10.8,21.1*,6.6,26.3*,-3.5,31.2*,21.3
CNc1ccc2c3c(cccc13)C(=O)N(C)C2=O,88.3*,58.7*,-6.6,82.2*,-21.2,47.1*,59.0*
O=C(NC1CC1)c1c[nH]c2ccc(S(=O)(=O)Nc3cccc(C(F)(F)F)c3)cc2c1=O,-3.4,14.3*,10.3,-7.6,9.6,5.9,.
Clc1cccc(N2CCN(CCNc3nc4ccccc4n4cnnc34)CC2)c1,3.4,16.7*,-11.8,67.2*,12.8,31.9*,62.1*
CC(C)CNC(=O)c1ccccc1NC(=O)Nc1ccccc1,-0.9,-2.7,2.5,-3.9,-0.6,.,.
O=S(=O)(Nc1cc2nc3ccccc3nc2n1Cc1ccccc1)c1ccc(Cl)cc1,+,54.5*,30.6,57.0*,7.8,44.8*,92.7*
CSC(=NC#N)N1CCN(c2ccc([N+](=O)[O-])cc2)CC1,3.6,19.2*,5.5,14.0,-1.9,24.2*,.
Cc1[nH]c2ccccc2c1C(=O)CN1CCN(C/C=C/c2ccccc2)CC1,1.5,31.4*,-23.6,55.8*,-1.3,30.6*,53.7*
SMILES,LANA-H2B inh,LYPLA1 inh,ZTA DNA inh,LYPLA2 inh,EBNA-1 inhibitor,LYPLA1 confirm,LYPLA2 confirm
O=c1ccc(-c2ccccc2)nn1Cc1ccccc1,-6.6,4.1,-6.5,7.8,-12.7,.,.
COc1cc([C@H]2Oc3cc([C@H]4Oc5cc(O)cc(O)c5C(=O)[C@@H]4O)ccc3O[C@@H]2CO)ccc1O,-3.4,20.8*,1.9,70.2*,-3.4,37.0*,74.5*
O=C1CC(c2ccccc2)c2cc(O)ccc2O1 (stereo unspecified),1.8,2.5,13.5,0.8,-6.6,.,.
O=C(NNC(=O)c1cccs1)c1ccc(Br)cc1,2.3,-2.7,-7.2,3.0,-5.7,.,.
CCn1ncc([N+](=O)[O-])c1C(=O)Nc1c(C)nn(Cc2ccc(F)cc2)c1C,-3.1,2.0,8.7,2.0,-7.8,.,.
O=C(CSCc1ccccc1Br)Nc1ccccc1,-5.2,16.4*,-6.0,37.1*,-9.2,31.8*,47.2*
O=C(O)C1CCCN1c1nc(-c2ccc(Cl)c(Cl)c2)cc(C(F)(F)F)n1 (stereo unspecified),-5.5,-6.6,8.5,4.6,.,.,.
O=C1C(CSCc2ccccc2)NC(=S)N1c1ccccc1 (stereo unspecified),-5.5,28.5*,4.0,50.3*,17.2,1.5,-3.4
Cc1cccc(-n2c(O)c(C=Nc3ccccc3-c3n[nH]c(=S)[nH]c3=O)c3ccccc3c2=O)n1,-2.2,0.9,-9.9,2.6,-3.2,.,.
COCCn1c(N)c(C(=O)NCC2CCCO2)c2nc3ccccc3nc21 (stereo unspecified),3.0,70.1*,-10.4,70.5*,5.4,2.2,1.7
OC(CN1CCN(c2cccc(C(F)(F)F)c2)CC1)c1c[nH]c2ccccc12 (stereo unspecified),-3.4,22.6*,4.2,56.6*,-10.2,29.7*,48.9*
CC(C)NC(=O)N(C)C[C@H]1Oc2c(cccc2N(C)C)C(=O)N([C@H](C)CO)C[C@@H]1C,1.7,.,.,.,.,.,.
COc1ccc(C(CNC(=O)COc2ccc(-c3ccccc3)cc2)N2CCOCC2)cc1 (stereo unspecified),-1.2,44.8*,-0.6,43.6*,-0.5,56.8*,44.7*
Cc1ccc(Sc2ncccc2O)cc1,-5.5,-3.5,9.5,0.7,5.9,.,.
CC(=O)N1CCC2(CC1)C/C(=N\NC(=S)Nc1ccccc1C)c1cc(O)ccc1O2,2.8,17.2*,-14.1,48.3*,-16.5,29.0*,54.6*
O=C1c2cccc3c(O)ccc(c23)C(=O)N1c1ccc(Cl)cc1,22.5*,20.4*,-13.5,33.1*,-8.9,15.5*,17.1
O=C(NCc1ccco1)c1ccc2c(c1)C(=O)N(Cc1ccccc1)C2=O,1.5,0.2,-4.8,4.2,2.5,.,.
CCOc1cccnc1Sc1ccccc1,-3.1,2.5,-3.6,4.4,-3.6,.,.
